Compounds without any hit were thinned out: in the full panel of roughly 83,000, 20% have a hit.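 Step 1: grow cells in 96-well plates. Step 2: add test compound at a single concentration. Step 3: incubate 48 h. Step 4: record percent growth.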 A number with no mark means an inactive call. The source made the active and inactive calls. How the source made its calls: active means growth percent below 10; inactive means the rest.
Assays:
Test in all cases: NCI-60 one-dose screen, 48 h (100 = growth as untreated, 0 = no growth, -100 = all killed)
Conditions in all cases: 10 µM
[1] = system: NCI-H23 lung
[2] = system: NCI-H226 lung
[3] = system: NCI-H322M lung
[4] = system: HOP-62 NSCLC
[5] = system: NCI-H460 lung
[6] = system: HOP-92 NSCLC
[7] = system: NCI-H522 lung
[8] = system: A549/ATCC NSCLC
[9] = system: 786-0 renal
[10] = system: COLO 205 colon
[11] = system: DU-145 prostate
[12] = system: K-562 leukemia
[13] = system: MALME-3M melanoma
[14] = system: MDA-MB-231 breast
[15] = system: RXF 393 renal
[16] = system: SF-268 CNS
[17] = system: SF-295 CNS
[18] = system: SF-539 CNS
[19] = system: UACC-257 melanoma
[20] = system: M14 melanoma

SMILES	growth [1]	growth [2]	growth [3]	growth [4]	growth [5]	growth [6]	growth [7]	growth [8]	growth [9]	growth [10]	growth [11]	growth [12]	growth [13]	growth [14]	growth [15]	growth [16]	growth [17]	growth [18]	growth [19]	growth [20]
CCCCCCCCCCCCCCCCCN	106%	111%	110%	87.7%	102%	67%	101%	105%	105%	99.8%	114%	103%	98%	93%	98.7%	113%	99.1%	94.2%	99.2%	104%
S=c1[nH]nc(Cc2ccccc2)c(=S)[nH]1	92.5%	103%	97.7%	97.7%	104%	100%	88%	94.7%	106%	106%	100%	94.6%	98.3%	113%	103%	90.3%	99.8%	102%	102%	101%
CN1CCN(c2ccc3nc(-c4ccc5nc(-c6ccc(O)cc6)[nH]c5c4)[nH]c3c2)CC1	74%	88.5%	106%	95.8%	107%	42.1%	47%	62.1%	87.2%	72%	84.5%	50.2%	37.9%	121%	37.3%	82.9%	96.3%	77%	113%	–
O=C(/C(=C/c1ccccc1)CBr)c1ccccc1	73.1%	93%	90.4%	109%	86.4%	86.3%	55.8%	90.1%	94.5%	92.6%	87.6%	9.75% (active)	77.5%	58.3%	71.7%	84.4%	95.1%	82.7%	73.9%	65.8%
COc1cc(C(C)(C)C)cc(OC)c1C(O)(c1c(OC)cc(C(C)(C)C)cc1OC)c1c(OC)cc(C(C)(C)C)cc1OC	-51.2% (active)	-65.7% (active)	-68.6% (active)	-95.3% (active)	-82.1% (active)	-66.2% (active)	-56.4% (active)	-54.4% (active)	-96.6% (active)	-89.2% (active)	-100% (active)	-89.4% (active)	-80.8% (active)	-85.2% (active)	-27.4% (active)	-77% (active)	-78.9% (active)	–	-46.1% (active)	-94.6% (active)
Cc1cnc(/C=N\NC(N)=S)c2cccc(N)c12	7.29% (active)	4.78% (active)	-21.9% (active)	11.3%	1.79% (active)	–	-1.74% (active)	11.6%	6.81% (active)	15.1%	-15.6% (active)	30.6%	–	34.2%	–	2.26% (active)	-29.9% (active)	-47.9% (active)	-30.6% (active)	-24.7% (active)
Cc1cc(NCCCN(C)C)c2ccc3c(ccc4c(NCCCN(C)C)cc(C)nc43)c2n1	-45.2% (active)	-56.6% (active)	-40.7% (active)	-22.3% (active)	-77.7% (active)	-51.2% (active)	-72.8% (active)	-22.4% (active)	-35.2% (active)	-82.8% (active)	-92.6% (active)	-52.9% (active)	-89.2% (active)	-77.4% (active)	-83.4% (active)	-86.1% (active)	-76.2% (active)	-96% (active)	-51.6% (active)	-82.9% (active)
CN(C)CCC(=O)c1c[nH]c2ccccc12	110%	105%	94%	94.4%	113%	–	91.8%	110%	98.8%	111%	111%	–	105%	115%	126%	115%	99.7%	103%	115%	101%
CSc1ccc2c(c1)C(N1CCN(C)CC1)Cc1ccccc1S2 (stereo not drawn)	56%	55.3%	–	–	29%	5.58% (active)	–	52.7%	53.6%	-75.1% (active)	34%	–	-46.6% (active)	-11.6% (active)	25.1%	36.7%	44.1%	60.1%	-61.6% (active)	–

— PubChem BioAssay (NCI)
